Measurements published in paper PMC5540273 (PLoS ONE, 2017).
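Further: KINOMEscan kinase panel screen.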

The molecules below were run on T1, ERK1. Conditions: concentration: 1 μM, replicates: in singlicate; n = 1.
T1 construct: gene MAPK3
For O=c1cc(N2CCOCC2)nc2n(Cc3cccc(Cl)c3Cl)c(C3CC3)nn12 [GSK2358994], the “%Inh” value was 0%.
In the case of O=c1cc(N2CCOCC2)nc2n(Cc3cccc(F)c3)ccn12 [GSK2297430], the “%Inh” value is reported as 15%.
In the case of CSc1ccc(-c2cc3ncnc(SCC(=O)O)c3s2)cc1, the “%Inh” value is reported as 0%.
In the case of O=C(c1ccc(-c2cc(-c3c[nH]nc3-c3ccccn3)ccn2)cc1)N1CCOCC1 [GW812171], the “%Inh” value is reported as 0%.
For COc1ccc(Nc2nccc(N3CCC(NC(=O)Nc4cc(C)ccc4C)C3)n2)cc1 (centres unmarked) [GSK1379741], the “%Inh” value was 0%.
In the case of Fc1ccc(-c2nn3c(OCC(F)(F)F)cccc3c2-c2ccncc2)cc1 [GW514784], the “%Inh” value is reported as 0%.
N#Cc1ccc(-c2cc(-c3c[nH]nc3-c3ccccn3)ccn2)cc1 [GW693028] was tested, and the “%Inh” value was 6%.
COc1cc2ncn(-c3cc(OCc4sccc4Cl)c(C(N)=O)s3)c2cc1OC [GSK448459] was tested, and the “%Inh” value was 0%.
NS(=O)(=O)CCc1cccc(Nc2nccc(-c3c(-c4cccc(NC(=O)c5c(F)cccc5F)c4)nn4ccccc34)n2)c1 [GSK336735] was tested, and the “%Inh” value was 7%.
O=C(Nc1n[nH]c2cc(-c3cccc(F)c3)ccc12)C1CC1 [SB-735464] was tested, and the “%Inh” value was 0%.

These molecules were tested on T2, ERK2. Conditions: concentration: 1 μM, replicates: in singlicate; n = 1.
T2 construct: gene MAPK1
N#Cc1c(N2CCOCC2)sc(-c2ccn[nH]2)c1-c1ccc(Cl)cc1 was tested, and the “%Inh” value was 24%.
c1ccc(-c2cc(-c3c[nH]nc3-c3ccccn3)ccn2)cc1 [GW576604] was tested, and the “%Inh” value was 0%.
With O=C(NCCCN1CCOCC1)c1cccc(Nc2nccc(Nc3ccc(Oc4ccccc4)cc3)n2)c1 [GW663929] the “%Inh” value was 0%.
CCCCCc1nc2c(N)ncnc2n1CCCCC [SKF-97255] was tested, and the “%Inh” value was 0%.
With Cc1c(Cn2c(C)nn3c(=O)cc(N4CCOC(C)C4)nc23)cccc1C(F)(F)F (centres unmarked) [GSK2344444] the “%Inh” value was 0%.
For O=C(NCCNc1ccnc(Nc2ccc(F)cc2)n1)c1cc2ccccc2s1 [GSK1379874], the “%Inh” value was 0%.
For CC(C)Oc1ccc2c(-c3ccnc(Nc4ccc(N5CCN(C)CC5)cc4)n3)cnn2n1 [GW696155], the “%Inh” value was 0%.
NCCNS(=O)(=O)c1ccc(-c2ccnc3[nH]ccc23)cc1 [GSK977617] was tested, and the “%Inh” value was 0%.
For COc1cc2c(cc1OCCN1CCN(C)CC1)ncc1c3ccc(C#N)cc3[nH]c21, the “%Inh” value was 12%.
CC(=O)Nc1ccc(COc2ccc(Nc3ccnc4cc(-c5ccccn5)ccc34)cc2)cc1.Cl [GW440148] was tested, and the “%Inh” value was 0%.
With CC(C)(C)n1cnc2c(N)ncnc21 [SKF-97359] the “%Inh” value was 0%.
For CC(C)(CN)c1nc(-c2ccc(Cl)c(O)c2)c(-c2ccncc2)[nH]1.O=C(O)C(F)(F)F [SB-477794], the “%Inh” value was 0%.
With CN(C1=C(c2ccccc2)C(=O)NC1=O)c1ccccc1 [SB-334860] the “%Inh” value was 13%.
With Cl.Nc1ncnc2occ(-c3ccc(NC(=O)Nc4cc(C(F)(F)F)ccc4F)cc3)c12 [SB-707548] the “%Inh” value was 0%.
For NS(=O)(=O)c1cccc(-c2ccc3nccc(-c4cccc(S(N)(=O)=O)c4)c3c2)c1 [GW867253], the “%Inh” value was 0%.
In the case of NS(=O)(=O)c1cccc(-c2ccc3ncc(N4CCOCC4)nc3c2)c1 [GSK1535721], the “%Inh” value is reported as 0%.
COc1ccc(CNC(=O)NC2CCN(c3ccnc(Nc4ccc(OC)cc4)n3)C2)cc1 (centres unmarked) [GSK1379727] was tested, and the “%Inh” value was 0%.
With Cc1nnc(-c2ccc(C)c(-c3ccc(C(=O)Nc4ccc(NS(C)(=O)=O)cc4)cc3)c2)o1 [GW702865] the “%Inh” value was 0%.
For Cc1nnc(-c2ccc3occ(-c4ccc(C(C)O)cc4)c3c2)o1 (centres unmarked), the “%Inh” value was 0%.
In the case of [2H]C([2H])(c1cccc(C(F)(F)F)c1C)n1ccn2c(=O)nc(N3CCOCC3)cc12 [GSK2336394], the “%Inh” value is reported as 0%.
In the case of NCC(NC(=O)c1cc(-c2cn[nH]c2)c(-c2ccnc3[nH]ccc23)s1)c1ccccc1.O=C(O)C(F)(F)F.O=C(O)C(F)(F)F (centres unmarked) [GSK1325775], the “%Inh” value is reported as 0%.
With O=C(NCCNc1ccnc(Nc2ccc(F)cc2)n1)Nc1ccccc1F [GSK1379880] the “%Inh” value was 0%.
For COc1ccc(S(=O)(=O)NC2CCN(c3cc(C)nc(Nc4cccc(C#N)c4)n3)CC2)cc1.O=C(O)C(F)(F)F [GSK1653539], the “%Inh” value was 0%.
In the case of O=C1NC(=O)C(N2CCc3ccccc32)=C1c1cccc(Cl)c1 [SB-408010], the “%Inh” value is reported as 12%.
In the case of O=c1cc(N2CCOCC2)nc2n(Cc3cccc(Cl)c3Cl)c(C3CC3)nn12 [GSK2358994], the “%Inh” value is reported as 11%.
For O=c1cc(N2CCOCC2)nc2n(Cc3cccc(F)c3)ccn12 [GSK2297430], the “%Inh” value was 6%.
For CSc1ccc(-c2cc3ncnc(SCC(=O)O)c3s2)cc1, the “%Inh” value was 19%.
O=C(c1ccc(-c2cc(-c3c[nH]nc3-c3ccccn3)ccn2)cc1)N1CCOCC1 [GW812171] was tested, and the “%Inh” value was 0%.
COc1ccc(Nc2nccc(N3CCC(NC(=O)Nc4cc(C)ccc4C)C3)n2)cc1 (centres unmarked) [GSK1379741] was tested, and the “%Inh” value was 0%.
In the case of Fc1ccc(-c2nn3c(OCC(F)(F)F)cccc3c2-c2ccncc2)cc1 [GW514784], the “%Inh” value is reported as 0%.
With N#Cc1ccc(-c2cc(-c3c[nH]nc3-c3ccccn3)ccn2)cc1 [GW693028] the “%Inh” value was 0%.
COc1cc2ncn(-c3cc(OCc4sccc4Cl)c(C(N)=O)s3)c2cc1OC [GSK448459] was tested, and the “%Inh” value was 0%.
With NS(=O)(=O)CCc1cccc(Nc2nccc(-c3c(-c4cccc(NC(=O)c5c(F)cccc5F)c4)nn4ccccc34)n2)c1 [GSK336735] the “%Inh” value was 0%.
For O=C(Nc1n[nH]c2cc(-c3cccc(F)c3)ccc12)C1CC1 [SB-735464], the “%Inh” value was 0%.
